TDP1 block = TDP1 (human) enzyme inhibition. Q9NUW8. recombinant TDP1, AlphaScreen DNA substrate cleavage. Potency, µM (titrated, usually from 130 µM), hits mostly inhibitors. actives 0.28% (n = 350,000); note: nearly all actives have a fitted effect of over 40% in size
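Tdp1 1 nM final; 15 min RT w/ cpd; substrate 15 nM, 5 min; beads 10 ug/ml, 10 min; AlphaScreen read. Neg ctrl: no enzyme.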
POLI inh = inhibitors of human DNA polymerase iota. Potency, µM (doses to about 115 µM), actives largely listed as inhibitors. AID 588590. actives 1% (n = 390,000). Q9UNA4. Pol iota fluorescent replication assay, 10 min
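Fluorescent replication assay read twice, at 0 min and 10 min after adding 50 nM (final) substrate. Enzyme (10 nM) and compounds were first incubated 15 min at room temperature; enzyme-free buffer wells were negative controls.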
Pol eta inh-1 = inhibitors of human DNA polymerase eta. Q9Y253. recombinant Pol eta, fluorescent DNA replication assay. Potency, µM (top dose mostly 114 µM), actives largely listed as inhibitors. actives 1.2% (n = 390,000). AID 588591
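Pol eta at 10 nM preincubated with compounds 15 min at room temperature; reaction started with fluorescent substrate (50 nM final) and read kinetically at 0 and 10 min.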
Pol beta inh = DNA polymerase beta (human) inhibition; Pol beta primer extension/strand displacement, fluorescence kinetic; Potency, µM (top dose mostly 114 µM), most hits filed as inhibitors; actives 1.3% (n = 340,000)
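Reaction started by 50 nM substrate onto compound-treated Pol beta (10 nM, 15 min preincubation, room temperature); plates read at 0 min and 10 min. Normalized concentration-effect data fitted by four-parameter Hill equation.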
Pol kappa inh-1 = inhibitors of human DNA polymerase kappa; actives 0.53% (n = 400,000); purified Pol kappa, fluorescent DNA synthesis assay, 10 min; Potency, µM (titrated, usually from 107 µM), usual class: inhibitors; Q9UBT6
Target sequence (Q9UBT6 whole entry, looked up): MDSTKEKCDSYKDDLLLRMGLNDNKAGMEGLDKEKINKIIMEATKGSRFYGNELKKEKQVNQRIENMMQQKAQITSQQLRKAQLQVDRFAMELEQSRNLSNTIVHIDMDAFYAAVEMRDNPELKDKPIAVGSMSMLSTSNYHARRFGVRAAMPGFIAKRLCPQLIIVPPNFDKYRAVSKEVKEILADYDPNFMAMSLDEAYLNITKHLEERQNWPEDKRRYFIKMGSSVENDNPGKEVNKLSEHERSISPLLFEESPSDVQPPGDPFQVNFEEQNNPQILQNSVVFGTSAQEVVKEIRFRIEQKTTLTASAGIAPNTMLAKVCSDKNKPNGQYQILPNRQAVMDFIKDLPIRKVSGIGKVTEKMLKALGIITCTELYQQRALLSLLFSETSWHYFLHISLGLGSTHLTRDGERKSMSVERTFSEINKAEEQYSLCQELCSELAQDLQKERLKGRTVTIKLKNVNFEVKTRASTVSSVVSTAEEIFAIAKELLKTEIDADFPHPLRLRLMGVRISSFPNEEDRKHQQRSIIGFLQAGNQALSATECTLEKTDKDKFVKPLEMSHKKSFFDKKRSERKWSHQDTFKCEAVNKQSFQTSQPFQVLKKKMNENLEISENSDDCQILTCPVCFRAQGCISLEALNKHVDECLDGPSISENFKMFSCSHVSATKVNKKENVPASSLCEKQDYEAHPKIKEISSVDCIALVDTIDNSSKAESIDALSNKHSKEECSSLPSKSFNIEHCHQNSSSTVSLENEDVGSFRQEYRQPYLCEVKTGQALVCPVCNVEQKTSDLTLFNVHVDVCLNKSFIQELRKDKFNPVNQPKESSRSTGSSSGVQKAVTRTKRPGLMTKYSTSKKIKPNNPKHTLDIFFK
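Fluorescent qHTS in 1536-well format: enzyme (10 nM) and compound sat 15 min at room temperature before 50 nM substrate (final) was added. Signal taken at 0 and 10 min; no-enzyme buffer wells were negative controls.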
FEN1 inh = human FEN1 inhibition. P39748. Recombinant FEN1 flap cleavage, fluorescence, 15 min. Potency, µM (highest dose often 114 µM), usual class: inhibitors. actives 0.35% (n = 390,000). AID 588795; note: nearly all actives have a fitted effect of over 65% in size
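Nuclease activity of 10 nM FEN1 was measured after 15 min of room-temperature exposure to titrated compounds, by adding 50 nM flap substrate and reading plates at 0 and 15 min.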
TbPGK inh = validation of Trypanosoma brucei phosphoglycerate kinase inhibitors. AID 686980. shares compounds with Pol kappa inh-1. TbPGK coupled GAPDH assay, Kinase-Glo luminescence. Potency, µM (doses to about 57.5 µM), usual class: inhibitors. actives 79% (n = 500); note: nearly all actives have a fitted effect of over 65% in size
Pol iota confirm = Confirm cherry-picked inhibitors of human polymerase iota; actives 77% (n = 1,500); shares compounds with Pol kappa inh-1; Potency, µM, actives largely listed as inhibitors; Pol iota primer extension, TAMRA/BHQ fluorescence
GALK confirm = galactokinase (human) inhibition, confirmation | shares compounds with Pol eta inh-1 | purified GALK, Kinase-Glo ATP depletion luminescence | Potency, µM (doses to about 115 µM), actives largely listed as inhibitors | actives 70% (n = 150) | AID 2015
Redox cycling = counter-screen for GALK inhibitors: redox cycling H2O2 generation; shares compounds with Pol eta inh-1; Phenol red-HRP H2O2 redox cycling, absorbance 600 nm; Potency, µM (titrated, usually from 115 µM), actives largely listed as inhibitors; actives 40% (n = 150); AID 2035
HEK293 tox = HEK-293 cytotoxicity, GALK inhibitor secondary | Potency, µM (top dose mostly 46.1 µM), usual class: inhibitors | actives 10% (n = 170) | shares compounds with Pol eta inh-1 | HEK-293 viability, ATP luminescence (CellTiter-Glo), 24/48 h
Pol kappa inh-2 = confirmation of human DNA polymerase kappa inhibitors; shares compounds with Pol eta inh-1; purified Pol-kappa, fluorescent strand-displacement substrate; Potency, µM, most hits filed as inhibitors; actives 76% (n = 920); AID 720501
Pol eta inh-2 = confirmation of human DNA polymerase eta inhibitors. shares compounds with Pol eta inh-1. Pol eta primer extension, TAMRA/BHQ fluorescence, 10 min. Potency, µM, usual class: inhibitors. actives 64% (n = 2,600)
Large screens that a line does not name were inactive (follow-up assays come after a bar, where shown). In the library only some 2.4% were active in any assay of this set; here they are far more common. Calls come from the whole dose curve; as a rule, active = well fitted curve in the direction sought with a large enough effect; inconclusive = small, poorly fitted or top-dose-only effect, or another doubt; inactive = no such curve, though single readings can be large; an effect the other way counts as inactive or inconclusive.

COc1ccccc1CNc1ncncc1-c1ccc(C(=O)N(C)C)cc1	none (no result: TDP1 block, POLI inh, Pol eta inh-1, Pol beta inh, FEN1 inh)
CC(=O)N1CCN(c2ccc(NS(=O)(=O)c3ccc4c(c3)CC(=O)N4)cc2)CC1	none (no result: TDP1 block, POLI inh, Pol eta inh-1, Pol beta inh, Pol kappa inh-1, FEN1 inh) | Pol eta inh-2 inconclusive
COC(=O)[C@H](CC(C)C)NC(=O)c1ccc(NC[C@@H](N)CS)cc1-c1cccc2ccccc12	none (no result: POLI inh, Pol eta inh-1, Pol beta inh, FEN1 inh)
Cc1cc(C(=O)O)ccc1-c1ccc(/C=C2\NC(=O)N(Cc3ccc(F)cc3)C2=O)o1	TDP1 block 4µM, POLI inh inconclusive, Pol eta inh-1 7.1µM, Pol beta inh inconclusive, Pol kappa inh-1 28µM, FEN1 inh inconclusive | Pol iota confirm 17 | Pol eta inh-2 17
O=C1C=C(NCc2ccc(Cl)cc2)CC(c2ccco2)C1 (stereo not given)	POLI inh inconclusive, Pol eta inh-1 inconclusive, Pol beta inh inconclusive
O=C(N/N=C/c1cc(Cl)cc([N+](=O)[O-])c1O)NC12CC3CC(CC(C3)C1)C2	Pol eta inh-1 7.9µM, Pol beta inh 14µM | TbPGK inh 15µM | Pol eta inh-2 67
O=C1NN(c2ccccc2)C(=O)/C1=C/c1ccc(Sc2ccc(Cl)cc2)o1	POLI inh 7.9µM, Pol beta inh inconclusive, Pol kappa inh-1 50µM (no result: Pol eta inh-1) | Pol iota confirm inconclusive | Pol eta inh-2 30
O=C(O)CCCCCN1C(=O)/C(=C\c2cn(-c3ccccc3)nc2-c2cccs2)SC1=S	POLI inh inconclusive, Pol eta inh-1 45µM, Pol kappa inh-1 inconclusive (no result: TDP1 block) | Pol iota confirm 34 | Pol eta inh-2 inconclusive
CCc1ccc(S(=O)(=O)/N=C2\C=C(Nc3ccc(C(=O)O)cc3)C(=O)c3ccccc32)cc1	POLI inh 11µM, Pol eta inh-1 28µM | Pol iota confirm 19 | GALK confirm inconclusive | Redox cycling 12µM | HEK293 tox 11µM | Pol kappa inh-2 inconclusive | Pol eta inh-2 21
O=C(N/N=C/c1cc(Br)c(Br)o1)c1ccc2c(c1)OCCO2	POLI inh inconclusive, Pol eta inh-1 13µM, Pol beta inh 8.9µM, Pol kappa inh-1 inconclusive | Pol iota confirm inconclusive | Pol eta inh-2 30
CNC(=O)c1c(NC(=O)c2ccc(S(=O)(=O)N3CCCC(C)C3)cc2)sc2c1CCC2 (stereo not given)	Pol beta inh inconclusive
Cn1nc(-c2ccccn2)nc2c(=O)n(C)c(=O)nc1-2	Pol eta inh-1 0.71µM, Pol beta inh inconclusive | TbPGK inh 1.6µM | GALK confirm 2.7µM | Redox cycling 2.7µM | HEK293 tox 4µM
Cc1cc(=O)oc2c3c(ccc12)OC/C3=N/N	POLI inh inconclusive, Pol eta inh-1 inconclusive | Pol iota confirm 42 | Pol kappa inh-2 34 | Pol eta inh-2 30
CCC1=NN2C(=N)/C(=C/c3ccc(OS(=O)(=O)c4ccc(C)cc4)c(OC)c3)C(=O)N=C2S1	POLI inh inconclusive, Pol eta inh-1 inconclusive, Pol beta inh inconclusive | Pol eta inh-2 inconclusive
COc1cc2nc(NC3CCN(C)CC3)nc(N3CCCN(C)CC3)c2cc1OC	FEN1 inh inconclusive (no result: TDP1 block, Pol eta inh-1, Pol beta inh)
O=C1c2ccccc2C(=O)C12OC2c1cccc2ccccc12 (stereo not given)	POLI inh 3.5µM, Pol eta inh-1 20µM | Pol iota confirm inconclusive | GALK confirm 17µM | Redox cycling 13µM | HEK293 tox inactive | Pol eta inh-2 38
Cc1[nH]c2ccccc2c1/C=N/NC(=O)c1ccccc1	none (no result: TDP1 block)
CC(=O)OCC(=O)[C@@]1(O)[C@H](OC(C)=O)C[C@H]2[C@@H]3CCC4=CC(=O)C=C[C@]4(C)[C@@]3(F)[C@@H](O)C[C@@]21C	none (no result: POLI inh, Pol eta inh-1, Pol beta inh, FEN1 inh)
O=C(O)c1ccc(-n2cccc2/C=C2\SC(=O)N(Cc3ccc(Br)cc3)C2=O)cc1	none (no result: TDP1 block, POLI inh, Pol eta inh-1, Pol beta inh, Pol kappa inh-1, FEN1 inh) | Pol iota confirm 75 | Pol eta inh-2 76
COc1cc(F)c(S(=O)(=O)N2CCCN(S(=O)(=O)c3ccc(NC(C)=O)cc3)CC2)c(F)c1	none (no result: POLI inh, Pol eta inh-1, Pol beta inh, Pol kappa inh-1, FEN1 inh)
CS(=O)(=O)Oc1ccc(/C=C2\C(=N)N3N=C(CC(=O)N4CCOCC4)SC3=NC2=O)cc1Cl	none
CCOc1ccc(-c2cn3c(n2)sc2cc(C(=O)NCCCN4CCCCC4)ccc23)cc1	Pol eta inh-1 inconclusive
COC(=O)c1oc2ccccc2c1NC(=O)/C=C/C(=O)O	none | GALK confirm inactive | Redox cycling inactive | HEK293 tox inactive
C=CCSC1=N/C(=C\C=C\c2ccco2)C(=O)S1	POLI inh 4.5µM, Pol eta inh-1 3.5µM, Pol beta inh 2.5µM, Pol kappa inh-1 14µM, FEN1 inh 50µM | Pol iota confirm 21 | Pol kappa inh-2 9.5 | Pol eta inh-2 21
CCCc1nc2c(=O)n(C)c(=O)nc-2n(C)n1	Pol eta inh-1 0.89µM, Pol beta inh inconclusive | TbPGK inh 1.5µM | Pol iota confirm 1.5 | GALK confirm 0.94µM | Redox cycling 0.67µM | HEK293 tox 10µM | Pol eta inh-2 2.7
CC(C)=NNc1cc([N+](=O)[O-])cc2c1C(=O)N(C)S2=O (stereo not given)	none
CCOc1cc(/C=C2\C(=N)N3N=C(S(C)(=O)=O)SC3=NC2=O)ccc1OCCOc1cccc(OC)c1	POLI inh inconclusive, Pol eta inh-1 28µM, Pol beta inh inconclusive (no result: TDP1 block) | Pol iota confirm inconclusive | Pol kappa inh-2 75 | Pol eta inh-2 85
c1ccc(Cn2nnnc2C(c2ccccc2)N2CCN(Cc3ccncc3)CC2)cc1 (stereo not given)	none (no result: TDP1 block, Pol eta inh-1, Pol beta inh)
COc1ccc(C2Nc3ccccc3C(=O)N2Cc2cccc3ccccc23)cc1COc1ccc(NC(C)=O)cc1 (stereo not given)	none (no result: POLI inh, Pol eta inh-1, Pol beta inh, Pol kappa inh-1, FEN1 inh)

Screening results as filed in PubChem.
